# Reference: PubChem BioAssay AID463173 (ICCB-Longwood Screening Facility, Harvard Medical School, 2010)
# Among all 52,000 compounds or so, about 1,700 (3.3%) were called active. Cut-off read from the data, not from the text of the source: active = survival mostly below about 52% (no sharp cut-off); inactive = mostly above about 56%. Shown is part of a subset that was picked to be rich in actives.
# System: Wild type
# Experiment: growth inhibition of S. aureus wild type versus tarO mutant, primary screen, teichoic acid synthesis inhibitors, RN4220, OD600 (AID 463173)
# Details: S. aureus RN4220 wild type/DeltatarO growth, OD600, 18 h, stronger effect = lower value, screened at 18.75 µg/mL (by protocol)
row,SMILES,survival
1,Cc1ccc(OCCn2c(CNc3cccc(C)c3)nc3ccccc32)cc1,-21% (active)
2,CC(C)CCOc1ccc(C2N=C(N)Nc3nc4ccccc4n32)cc1 (stereo not given),-15% (active)
3,Cc1ccc(Cl)cc1NC(c1ccc(F)cc1)c1nnc(-c2ccccc2)o1 (stereo not given),117% (inactive)
4,Cc1cc(C)cc(N2C(=O)N(CC(=O)c3ccc(Br)cc3)c3ccccc3S2(=O)=O)c1,84% (inactive)
5,COc1ccccc1N1CCN(C(=O)c2nc(-c3ccc(C)cc3)n3c2CCCCC3)CC1,85% (inactive)
6,COc1ccc(CCNc2nc3ccccc3c3nc(-c4cccc(C)c4)nn23)cc1OC,24% (inactive)
7,O=c1c2ccccc2nc(N2CCN(c3cccc(Cl)c3)CC2)n1-c1ccccc1,81% (inactive)
8,COc1ccc(C(=O)Oc2ccc3oc(=O)sc3c2)cc1,95% (inactive)
9,CCc1ccc(OCc2nc(-c3ccc(OC)c(OC)c3)no2)c(Br)c1,38% (inactive)
10,O=C1CC(c2ccccc2)Sc2ccccc2N1Cc1ccc(F)cc1 (stereo not given),16% (active)
11,COC(=O)c1cc2oc3ccccc3c2n1Cc1ccccc1Cl,60% (inactive)
12,COc1cccc(C(=O)N2CC(C)OC(C)C2)c1 (stereo not given),107% (inactive)
13,CCCN(C(=O)c1c(C)oc2ncnc(N3CCOCC3)c12)c1ccc(Cl)c(Cl)c1,74% (inactive)
14,Cc1ccc(-c2nc3ncccc3o2)cc1NC(=O)c1ccc(-c2ccc(Cl)cc2)o1,73% (inactive)
15,O=C(Nc1cccc(Cl)c1)C(Cc1ccccc1)n1cccc1 (stereo not given),8% (active)
16,COc1cc(OC)c(N(C)C(=O)c2cc3c(s2)-c2ccccc2OC3)cc1Cl,73% (inactive)
17,CCc1c(C)nc(SCc2nc(-c3ccccc3)no2)[nH]c1=O,118% (inactive)
18,Cc1ccc(NC(=O)C2CCCN2S(=O)(=O)c2ccc3c(c2)CCCC(=O)N3)cc1Cl (stereo not given),113% (inactive)
19,Cc1ccc(CCNC(=O)c2c(C)nn(-c3ccc(F)cc3)c2-n2cccc2)cc1,60% (inactive)
20,Clc1ccccc1CN1CCN(Cc2ccco2)CC1,101% (inactive)
21,COc1ccc2oc(=O)c(-c3csc(-c4ccc(Br)cc4)n3)cc2c1,80% (inactive)
22,COc1ccc(C)cc1-n1c(-c2ccc(Cl)cc2)cc2c1CC(C)(C)CC2=O,94% (inactive)

row,SMILES,survival
1,O=C(CSc1ncc(S(=O)(=O)c2ccc(Cl)cc2)c(=O)[nH]1)Nc1cccc(C(F)(F)F)c1,78% (inactive)
2,COc1ccc(-c2c3c(=O)n(C)c(=O)n(C)c3c3n2-c2ccccc2NC3c2ccco2)cc1 (stereo not given),57% (inactive)
3,CC(=O)Nc1c(C)nn(-c2ccccc2)c1N1CCC(C(=O)NCc2ccc(Cl)cc2)CC1,81% (inactive)
4,CCc1ccc(NS(=O)(=O)c2c(-c3ccccc3)csc2C(=O)OC)cc1,77% (inactive)
5,COc1ccc(-c2noc(CCC(=O)N(C)c3cc(Cl)ccc3OC)n2)cc1,20% (inactive)
6,COc1ccccc1N1CCN(C(c2ccccc2)c2nnc(-c3ccccc3Cl)o2)CC1 (stereo not given),0% (active)
7,CCCNC(=O)CSc1nc(-c2ccccc2)cc(C(F)(F)F)n1,112% (inactive)
8,Cc1cc(C)cc(Oc2nc3c(C)cccn3c(=O)c2/C=C(\C#N)c2nc3ccccc3[nH]2)c1,69% (inactive)
9,CC1Cc2ccccc2N1C(=O)c1cc2sccc2n1Cc1ccc(F)cc1 (stereo not given),119% (inactive)
10,CN(Cc1nc(-c2ccc(Cl)cc2)no1)S(=O)(=O)c1ccccc1,82% (inactive)
11,COc1ccccc1-c1nnc(SCC(=O)c2ccc(F)cc2)n1-c1ccccc1,0% (active)
12,Cc1ccccc1CN1CCN(CC(=O)NCc2ccccc2Cl)C1=O,77% (inactive)
13,CCOC(=O)c1c(NC(=O)COc2cc(C)ccc2C(C)C)sc(C)c1C,67% (inactive)
14,Cc1cc(C)c(S(=O)(=O)NCC(c2ccco2)N2CCN(c3ccccc3)CC2)c(C)c1 (stereo not given),85% (inactive)
15,COc1ccc(Cl)cc1-n1nnc(-c2nc(-c3ccc4c(c3)OCO4)no2)c1C,71% (inactive)
16,CCOC(=O)c1cnc2c(C)cc(Cl)cc2c1NCCc1ccc(OC)c(OC)c1,48% (inactive)
17,O=C(Nc1ccccc1)NC1(C(=O)Nc2ccc(-n3cnnn3)cc2)CCCCC1,123% (inactive)
18,COCCCNC(=O)c1ccc2c(c1)nc(C)n2-c1cccc(C)c1,69% (inactive)
19,O=c1c(=O)n(-c2ccccc2)ccn1Cc1cccc(C(F)(F)F)c1,108% (inactive)
20,Cc1ccc(Cl)cc1N1CCN(C(=O)c2c(C)oc3ncnc(N4CCOCC4)c23)CC1,69% (inactive)
21,CN(C)c1ccc(CNC(=O)CCCn2ccc3cc(S(=O)(=O)N4CCCC4)ccc32)cc1,0% (active)
22,O=C(NCCc1ccccc1)C(=O)NCC(c1ccco1)S(=O)(=O)c1cccs1 (stereo not given),75% (inactive)

row,SMILES,survival
1,COc1ccc(-c2n[nH]c3c2C(c2ccc(Cl)cc2Cl)NC3=O)cc1 (stereo not given),0% (active)
2,Cc1cccc(NC(=O)c2sc3cccc(Cl)c3c2Cl)c1,6% (active)
3,O=C(NCCCN1CCCCC1)c1ccc2c(c1)sc1nc(-c3ccc(F)cc3)cn12,43% (inactive)
4,COC(=O)Cn1c(SCCOc2ccccc2OC)nc2ccccc21,91% (inactive)
5,Cc1cccc(OCC(=O)Nc2cccc(-c3nc4ccccc4s3)c2)c1,5% (active)
6,CC1CCN(C(=O)Cn2c(=O)oc3cc(S(=O)(=O)N4CCCCC4)ccc32)CC1,83% (inactive)
7,COc1ccc2c(c1)N(C)/C(=C1/SC(=S)N(C)C1=O)S2,122% (inactive)
8,Oc1ccc(NCc2ccc(OCc3ccccc3Cl)cc2)cc1,-4% (active)
9,Cc1ccc(-c2nc(CS(=O)CC(=O)N3CCN(c4ccc(Cl)cc4)CC3)c(C)o2)cc1 (stereo not given),73% (inactive)
10,Cc1ccc(Cn2c(SCC(=O)NCc3ccccc3Cl)nc3ccsc3c2=O)cc1,-6% (active)
11,CC1=Nc2cc(C(=O)N3CCCCC3)ccc2Sc2ccc(C)cc21,3% (active)
12,O=C(CSc1n[nH]c(-c2ccc(F)cc2)n1)N1CCN(c2ccc(F)cc2)CC1,-6% (active)
13,CC1C(=O)Nc2ccc(S(=O)(=O)Nc3ccccc3Br)cc2NC1=O (stereo not given),89% (inactive)
14,COc1cccc(-c2cc(C(=O)Nc3cnn(Cc4ccc(Cl)cc4Cl)c3)no2)c1,112% (inactive)
15,Cc1oc2ncnc(N3CCCCC3)c2c1C(=O)N1CCN(c2cccc(C(F)(F)F)c2)CC1,87% (inactive)
16,COc1ccc(CNC(=O)c2cc3c(=O)n(Cc4cccs4)ccc3nc2C)cc1,10% (active)
17,N#Cc1c(N2C(=O)C3C4C=CC(C4)C3C2=O)sc2c1CCCC2 (stereo not given),108% (inactive)
18,Cc1cc(NC(=O)COCc2cc(-c3ccc(F)cc3)on2)ccc1Br,82% (inactive)
19,CC(C)CC(=O)Nc1ccc(C(=O)OCc2cc(=O)n3nc(C(C)C)sc3n2)cc1,138% (inactive)
20,O=C(NCc1ccccc1Cl)c1nnc(Cc2ccc(Cl)cc2)o1,85% (inactive)
21,Cc1nn(C)c(C)c1CCNC(=O)Nc1cccc(Cl)c1C,63% (inactive)
